esBAF inh – SWI/SNF esBAF complex inhibition | actives 2% (n = 350,000) | mouse ES cells, Bmi1-luciferase knock-in reporter, 24 h; 100% = twice the neutral-well signal | reporter increase, % at 12.5 µM; in the data active = activation above about 40%; inconclusive = no clear call, values can overlap the other calls;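 also: 0% = median of the plate's neutral control wells and 100% = double that signal; a rise in the Bmi1 reporter signal indicates esBAF inhibition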
HSF1 inh – HSF1 inhibition; actives 0.77% (n = 300,000); activity change, negative = inhibition, % at 7.5 µM (by protocol); NIH3T3-HGL HSE-luciferase, MG132-induced, luminescence 8 h; stronger effect = lower value;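 active = more than half of replicate wells show activity change below -50%, luminescence cut by over half; inconclusive = some wells, but at most half, below -50%; inactive = no replicate well below -50%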;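 also: luciferase reports HSF-1 transcriptional activity via heat shock element; 0% = median of DMSO wells and -100% = zero luminescence signal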
Vif inh – blocks HIV Vif function; HEK293T cells, Vif self-association by quenched fluorescence, imaging, 24 h; inhibition, % at 7.49 µM; actives 0.35% (n = 340,000); AID 602346; in the data active = inhibition above about 50%, passing the limit was not always enough; inconclusive = no clear call, values can overlap the other calls; inactive = below about 31%
HSF1 activator – increases HSF-1 driven luciferase reporter signal; NIH3T3-HGL HSF-1 luciferase reporter, MG132, 8 h; 100% = twice DMSO control signal; actives 1.7% (n = 300,000); activation, % at 9 µM;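 active = mean replicate activation of at least 50% with a set share of replicates each reaching 50%; inconclusive = only one of those two conditions met; inactive = mean below 50% and too few replicates reaching it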;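 also: 0% = median of the neutral control wells and 100% = twice that signal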
An asterisk follows results filed as active; ? = inconclusive; nt = no result shown. Rows were chosen to be rich in hits. Some 3.4% of all compounds tested hit in one or more screens of this group.

SMILES	esBAF inh	HSF1 inh	Vif inh	HSF1 activator
Cc1ccn(CC(=O)NC2CC(C)(C)Cc3c2cnn3-c2ccc(F)cc2)n1 (configuration not stated)	42.3*	6.0	-4.3	1.7
O=C(C[C@@H]1C[C@H]2c3cc(NC(=O)c4cccnc4)ccc3O[C@H]2[C@H](CO)O1)NCc1cc(F)ccc1F	-3.3	nt	nt	nt
CCOc1ccc2cc(/C=C/C(=O)c3ccco3)c(Cl)nc2c1	56.6*	14.8	?	32.2
COCc1nn2c(N)c(-c3ccccc3)cnc2c1-c1ccccc1	50.2*	-26.3	1.8	-43.8
CCCN1C[C@@H](C)[C@H](OC)CN(C)C(=O)c2ccc(NC(=O)c3ccccc3)cc2OC[C@@H]1C	2.1	nt	nt	nt
N#C[C@@H]1[C@@H](c2ccc(C#Cc3ccccc3F)cc2)[C@@H](CO)N1C(=O)C1CCCCC1	50.9*	nt	nt	nt
Cc1ccc(C(=O)/C=C/NNC(=O)c2ccccc2O)cc1	8.2	18.1	-3.1	52.9*
C[C@@H]1CN([C@H](C)CO)C(=O)c2cc(-c3ccc(F)cc3)cnc2O[C@H]1CN(C)C(=O)Nc1ccccc1F	-1.7	nt	nt	nt
Cc1cc2ncc(-c3ccc(Cl)cc3)c(N)n2n1	62.0*	14.3	5.7	36.2
Cc1ccc(C(=O)N/N=c2\sc3ccccc3n2C)cc1	nt	22.7	-3.0	?
Cc1c(/C(O)=C2/C(=O)C(=O)N(Cc3cccnc3)C2c2ccccn2)cnn1-c1ccccc1 (configuration not stated)	nt	-76.2*	-1.9	-80.0
Cc1ccccc1-c1nc(CN2CCC(C(=O)NC3CCCCC3)CC2)c(C)o1	nt	-1.2	-2.7	-25.6
CCCC#Cc1ccc2c(c1)O[C@H](CN(C)Cc1ccncc1)[C@H](C)CN([C@H](C)CO)S2(=O)=O	-0.8	nt	nt	nt
CCNC(=O)C[C@@H]1CC[C@H]2[C@H](COc3ccc(NC(=O)c4ccccc4)cc3C(=O)N2C)O1	-0.6	nt	nt	nt
Cc1cc(C(=O)NCCC2=CCCCC2)no1	28.8	14.8	-1.9	51.2*
CNC[C@H]1OCCCC[C@H](C)Oc2ccc(NC(=O)Nc3ccccc3)cc2C(=O)N([C@H](C)CO)C[C@H]1C	5.4	nt	nt	nt
CCOc1cccc(/C=N/NC(=S)Nc2ccccc2[N+](=O)[O-])c1O	nt	-79.0*	2.7	-81.6
N#Cc1ccccc1OCC(=O)NC1CCCCC1	nt	nt	2.7	nt
O=C(NCC1CCCN1S(=O)(=O)c1cccs1)C(=O)Nc1ccccc1Cl (configuration not stated)	50.7*	2.6	-12.3	0.9
COc1ccc(NC(=O)COc2ccccc2Cc2ccccc2)cc1S(N)(=O)=O	nt	42.1	-21.8	81.1*
COc1cccc(CSc2nnc(C(F)(F)F)n2Cc2ccc(F)cc2)c1	nt	37.6	4.7	87.5*
CC(C)Oc1ccc(C(=O)Nc2nc3ccccc3[nH]2)cc1	-88.6	-45.5	5.4	-54.7
O=C(C[C@H]1C[C@H]2c3cc(NC(=O)Nc4ccccc4)ccc3O[C@H]2[C@@H](CO)O1)NCCN1CCCCC1	4.8	nt	nt	nt
CCCCOC(=O)CCc1c(C)n[nH]c1C	nt	21.8	5.2	63.0*
C=CCn1c(C)cc(C(=O)COc2ccc(C)nc2[N+](=O)[O-])c1C	nt	-53.7*	1.7	-60.4
SMILES	esBAF inh	HSF1 inh	Vif inh	HSF1 activator
COc1ccc(NC(=O)Nc2ccc3c(c2)[C@H]2C[C@@H](CC(=O)N4CCOCC4)O[C@H](CO)[C@H]2O3)cc1	-2.5	nt	nt	nt
CC(=O)N1[C@H](CN(C(=O)c2ccc(F)cc2)C(C)C)[C@H](c2ccccc2)[C@@H]1CO	0.1	nt	nt	nt
CCOC(=O)c1cnc2ccc(OCC)cc2c1N1CCN(C)CC1	-2.9	7.5	-6.9	-12.9
CC(=O)C[C@H]1c2cc(F)ccc2S(=O)(=O)N1c1ccc(N(C)C)cc1	17.8	-61.6*	-5.6	-65.2
COC(=O)C1C(=O)C2=C(CC1C)NC(C)=C(C(=O)OCc1ccc(OC)cc1)C2c1ccc(C)o1 (configuration not stated)	nt	66.1	-11.9	111.8*
Cc1cccc(C(=O)NCC(=O)N2CC(=O)Nc3ccccc32)c1	nt	-51.4*	-4.3	-63.0
COc1cc(Cl)ccc1OCc1cc(C(=O)N2C[C@H]3CC[C@H]2C3)no1	63.4*	15.8	-7.3	46.9
CCCN1C[C@H](C)[C@H](OC)CN(C)C(=O)c2ccc(NC(=O)Nc3ccccc3F)cc2OC[C@H]1C	0.3	nt	nt	nt
C[C@@H]1CN([C@H](C)CO)C(=O)c2cc(NC(=O)Nc3ccccc3)ccc2O[C@@H]1CN(C)S(=O)(=O)c1cccs1	-1.1	nt	nt	nt
CS(=O)(=O)c1cccc(C(=O)Nc2ccc(-c3nc4ccccc4[nH]3)cc2)c1	14.9	14.5	-8.8	22.3
CCCCNC(=S)N/N=C/c1cccc(OCC)c1O	nt	52.2	3.2	80.7*
CCC(C)c1ccc(OCC(=O)Nc2ccc3[nH]c(=O)[nH]c3c2)cc1 (configuration not stated)	nt	-8.8	1.6	-9.4
COc1ccc(NC(=O)c2cc3cc(OC)ccc3oc2=O)cc1	16.6	1.4	-16.4	20.7
CC(C)(C)C(=O)Nc1nc2cc3c(cc2s1)OCO3	28.8	26.0	-0.9	40.2
Cc1nc(C)c(-c2csc(Nc3ccc(Cl)cn3)n2)s1	59.5*	nt	-31.4	nt
Cc1ccsc1/C=N/NC(=O)Nc1ccccc1	nt	25.1	-1.6	57.5*
CCC(=O)OCCNc1cc(Sc2nccn2C)c2nonc2c1[N+](=O)[O-]	nt	400.4	-3.1	436.8*
CNC(=O)c1sc(-c2ccc(Cl)cc2)nc1C	67.5*	12.7	7.0	29.9
Cc1c(C)n(Cc2ccccc2)c2ncnc(N)c12	-1.8	-8.4	nt	-14.7
CC(C)NC(=O)N(C)C[C@@H]1Oc2c(NC(=O)Nc3cccc4ccccc34)cccc2C(=O)N([C@@H](C)CO)C[C@@H]1C	2.3	nt	nt	nt
CCOC(=O)Cn1c(COc2ccccc2OC)[n+](C)c2ccccc21	0.8	-83.7*	65.6*	-85.2
CC(C)OC(=O)Cc1nc2sc(-c3ccccc3)cc2c(=O)[nH]1	49.1*	28.1	-11.3	51.7*
COc1ccc(NC(=O)NCCC2=CCCCC2)cc1	nt	34.2	-1.3	72.1*
CC(C)(C)C(=O)Nc1nc(-c2ccccc2)ns1	48.6*	3.9	-21.5	43.7
CCN1[C@@H]2c3ccc(C4=CCCC4)c(=O)n3C[C@@H]2[C@@H](CO)[C@@H]1C(=O)N(C)C	12.4	nt	nt	nt
Cc1ccc(C(=O)c2cncc(Br)c2)cc1	24.0	-20.7	-0.6	-21.4
COc1ccc(S(=O)(=O)Nc2ccc3c(c2)CC(=O)N([C@@H](C)CO)C[C@@H](C)[C@@H](CN(C)C(=O)Nc2cccc4ccccc24)O3)cc1	5.2	nt	nt	nt
CO[C@H]1CN(C)C(=O)c2cc(NC(=O)C3CC3)ccc2OC[C@@H](C)N(CC2CCCC2)C[C@H]1C	3.2	nt	nt	nt
CCOC(=O)N1CCC2(CC1)C(C#N)=C(N)Oc1n[nH]c(C)c12	0.4	7.9	8.6	-2.0

Screening results: PubChem BioAssay, Broad Institute
